Test [1] addresses Cell division control protein 42 homolog (Homo sapiens) (UniProt P60953). Description: activated mutant Cdc42 GTP-binding inhibitors, dose response, biochemical, multiplex bead flow cytometry, Bodipy-FL-GTP (AID 1333;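 active = fitted half-maximal concentration within the tested dose range, moderate curve steepness, a statistically real signal drop, and little compound fluorescence or tag-binding interference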). On the technique in general: Flow cytometry measures light scatter and fluorescence of single cells or particles in a stream.
The target is the same in test [2]. As to the kind of experiment: wildtype Cdc42 GTP-binding inhibitors, dose response, biochemical, multiplex bead flow cytometry, Bodipy-FL-GTP (AID 1334;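 active = fitted half-maximal concentration within the tested range, moderate curve steepness, significant signal drop, and little compound fluorescence or bead-linkage interference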). To be noted: bead-based flow cytometry, Bodipy-FL-GTP binding to GST-Cdc42; at 100 µM (top of the series) unless noted.
In test [3] the target is GTPase HRas (Homo sapiens) (UniProt P01112). Description: inhibitors of GTP binding to wildtype Ras, dose response, biochemical, multiplex bead flow cytometry (AID 1335;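 active = fitted half-maximal concentration within 10 nM to 100 µM, steepness 0.5 to 2, significant signal drop, low assay interference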). The settings on record: bead-based flow cytometry, Bodipy-GTP binding to GST-Ras; at 100 µM (top of the series) unless noted.
For test [4], the system named is Ras-related protein Rab-7a (dog), GTP binding. Description: Rab7 GTP binding inhibitors, potency, dose response, biochemical, wildtype, multiplex bead flow cytometry (AID 1336; call rule not given here).
Test [5] has as its target Ras-related C3 botulinum toxin substrate 1 (Homo sapiens) (UniProt P63000). Description: wildtype Rac1 GTP binding inhibitors, dose response, biochemical, multiplex bead flow cytometry (AID 1340). The settings on record: GST-Rac1 beads, Bodipy-FL-GTP binding; at 100 µM (top of the series) unless noted.
Test [6] concerns the target GTPase HRas (Homo sapiens) (UniProt P01112). As to the kind of experiment: activated Ras mutant GTP binding inhibitors, dose response, biochemical, multiplex bead flow cytometry (AID 1341;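 active = dose-response curve with midpoint inside the tested range, moderate steepness, significant amplitude and little compound fluorescence or bead-attachment interference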;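 also: GST-tagged constitutively activated Ras mutant immobilized on beads and multiplexed with other GTPases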).

For part of these data: Results with a measured potency or affinity are listed apart. Activity calls are given as the source filed them.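 The calls were made as follows, unless noted: active = dose curve with midpoint inside tested range, moderate steepness, plateau gap beyond fit error, low compound glow and bead-link interference; inactive = the rest.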

Sequence of GTPase HRas (Homo sapiens) (P01112 whole entry, looked up): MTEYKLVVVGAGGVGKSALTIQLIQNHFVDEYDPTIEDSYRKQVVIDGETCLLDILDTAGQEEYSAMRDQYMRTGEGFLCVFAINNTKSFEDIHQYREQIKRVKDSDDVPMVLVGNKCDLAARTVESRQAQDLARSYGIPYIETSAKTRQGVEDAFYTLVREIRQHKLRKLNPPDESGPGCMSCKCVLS
Sequence of Cell division control protein 42 homolog (Homo sapiens) (P60953 whole entry, looked up): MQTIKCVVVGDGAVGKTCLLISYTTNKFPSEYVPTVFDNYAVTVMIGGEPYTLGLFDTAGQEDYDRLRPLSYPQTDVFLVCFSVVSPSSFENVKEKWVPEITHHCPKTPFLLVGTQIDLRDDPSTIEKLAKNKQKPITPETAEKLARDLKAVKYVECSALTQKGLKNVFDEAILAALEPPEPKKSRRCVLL

As to `Cc1nc(NC(=O)/C=C/c2ccc(Cl)cc2Cl)sc1C(=O)N(C)C`, the molecule was classed as inactive in test [1], in test [4] and in test [6]. Also, the fluorescence, percent of control (lower = inhibition) in test [2] worked out at 45%. The molecule also gave a GTP binding, percent of control in test [3] of 61.1%. Further, the GTP binding signal, raw median fluorescence (lower = inhibition) (MCF (arbitrary fluorescence units)) in test [5] was 182.

As for `Cc1nc2ccc(-c3nc4ccc(N)cc4[nH]3)cc2[nH]1`, the result in test [1], in test [4] and in test [6] was inactive. Also, in test [2], the fluorescence, percent of control (lower = inhibition) worked out at 35.3%. In addition, the GTP binding, percent of control in test [3] turned out to be 79.9%. This molecule showed a GTP binding signal, raw median fluorescence (lower = inhibition) (MCF (arbitrary fluorescence units)) in test [5] of 210.

With `COc1ccc(-c2nn3c(-c4ccccn4)nnc3s2)cc1OC`, the molecule was classed as inactive in test [1], in test [4] and in test [6]. In test [2], the fluorescence, percent of control (lower = inhibition) was found to be 43%. The same molecule had a GTP binding, percent of control in test [3] of 52.9%. Also, in test [5], the GTP binding signal, raw median fluorescence (lower = inhibition) (MCF (arbitrary fluorescence units)) came to 137.

For `Cc1ccc(Sc2nnc(-c3ccccc3)cc2C#N)cc1`, the result in test [1], in test [4] and in test [6] was inactive. Also, in test [2], the fluorescence, percent of control (lower = inhibition) stood at 104%. Besides, in test [3], the GTP binding, percent of control is 178%. Further, the GTP binding signal, raw median fluorescence (lower = inhibition) (MCF (arbitrary fluorescence units)) in test [5] was 185.

For `Cc1ccc(-n2c(=O)cc(N3CCN(C(=O)c4ccco4)CC3)[nH]c2=O)cc1`, the molecule was classed as inactive in test [1], in test [4] and in test [6]. The fluorescence, percent of control (lower = inhibition) in test [2] stood at 36.6%. This molecule also had a GTP binding, percent of control in test [3] of 81.3%. The same molecule displayed a GTP binding signal, raw median fluorescence (lower = inhibition) (MCF (arbitrary fluorescence units)) in test [5] of 286.

As for `CN(/N=C/c1ccncc1)C1=NS(=O)(=O)c2ccccc21`, the molecule was called inactive in test [1], in test [4] and in test [6]. In test [2], the fluorescence, percent of control (lower = inhibition) turned out to be 53.9%. For the same molecule, the GTP binding, percent of control in test [3] turned out to be 32.4%. Besides, the GTP binding signal, raw median fluorescence (lower = inhibition) (MCF (arbitrary fluorescence units)) in test [5] was 181.

Regarding `O=C(O)c1cc(C(=O)O)cc(-c2ccc(/C=c3/sc4nc5ccccc5n4c3=O)o2)c1`, the molecule was called inactive in test [1], in test [4] and in test [6]. In addition, the fluorescence, percent of control (lower = inhibition) in test [2] came out at 30%. The GTP binding, percent of control in test [3] turned out to be 72.3%. The same molecule showed a GTP binding signal, raw median fluorescence (lower = inhibition) (MCF (arbitrary fluorescence units)) in test [5] of 185.

For the molecule `Cc1cccc(C)c1NC(=O)CSc1ccc([N+](=O)[O-])cn1`, the call in test [1], in test [4] and in test [6] was inactive. In test [2], the fluorescence, percent of control (lower = inhibition) was 85.9%. Moreover, the GTP binding, percent of control in test [3] was 97.1%. This molecule also returned a GTP binding signal, raw median fluorescence (lower = inhibition) (MCF (arbitrary fluorescence units)) in test [5] of 246.

For `O=C(COC(=O)C1(c2ccccc2F)CCCC1)Nc1ncc(C(F)(F)F)cc1Cl`, the outcome in test [1], in test [4] and in test [6] was inactive. The fluorescence, percent of control (lower = inhibition) in test [2] turned out to be 47.6%. In addition, the GTP binding, percent of control in test [3] came out at 60.4%. In test [5], this molecule gave a GTP binding signal, raw median fluorescence (lower = inhibition) (MCF (arbitrary fluorescence units)) of 194.

With `CC(C)n1c(O)c(N=Nc2ccc(Cl)nn2)c2ccccc21`, the result in test [1], in test [4] and in test [6] was inactive. Also, the fluorescence, percent of control (lower = inhibition) in test [2] was determined as 69.1%. This molecule also yielded a GTP binding, percent of control in test [3] of 78.2%. The molecule further showed a GTP binding signal, raw median fluorescence (lower = inhibition) (MCF (arbitrary fluorescence units)) in test [5] of 196.

In the case of `O=C1CS/C(=N/N=C2C3CC4CC(C3)CC2C4)N1`, the molecule was called inactive in test [1], in test [4] and in test [6]. The fluorescence, percent of control (lower = inhibition) in test [2] amounted to 48.5%. This molecule gave a GTP binding, percent of control in test [3] of 68.2%. The GTP binding signal, raw median fluorescence (lower = inhibition) (MCF (arbitrary fluorescence units)) in test [5] came out at 214.

Consider `COc1ccc2o/c(=N/NC(=O)c3cccs3)c(C(N)=O)cc2c1`, for which the outcome in test [1], in test [4] and in test [6] was inactive. In addition, in test [2], the fluorescence, percent of control (lower = inhibition) worked out at 28.1%. In addition, the GTP binding, percent of control in test [3] was determined as 64.4%. For the same molecule, the GTP binding signal, raw median fluorescence (lower = inhibition) (MCF (arbitrary fluorescence units)) in test [5] was determined as 160.

Take `CCOc1ccccc1C1C(C(=O)OC)=C(N)OC2=C1C(=O)CCC2` (stereo not given): the call in test [1], in test [4] and in test [6] was inactive. Moreover, in test [2], the fluorescence, percent of control (lower = inhibition) is 90%. This molecule also yielded a GTP binding, percent of control in test [3] of 149%. In test [5], this molecule gave a GTP binding signal, raw median fluorescence (lower = inhibition) (MCF (arbitrary fluorescence units)) of 184.

Take `CCCCNC(=O)c1cc([N+](=O)[O-])[nH]n1`: the call in test [1], in test [4] and in test [6] was inactive. Further, the fluorescence, percent of control (lower = inhibition) in test [2] amounted to 56.1%. Further, the GTP binding, percent of control in test [3] turned out to be 74.5%. For the same molecule, the GTP binding signal, raw median fluorescence (lower = inhibition) (MCF (arbitrary fluorescence units)) in test [5] was determined as 282.

As for `CCCN(CC1CC1)C(=S)Nc1ccc(Oc2ccccc2)cc1`, the outcome in test [1], in test [4] and in test [6] was inactive. Further, the fluorescence, percent of control (lower = inhibition) in test [2] worked out at 26.1%. The molecule further registered a GTP binding, percent of control in test [3] of 81.4%. This molecule also gave a GTP binding signal, raw median fluorescence (lower = inhibition) (MCF (arbitrary fluorescence units)) in test [5] of 258.

The values above are taken from PubChem BioAssay.
